These results are taken from PubChem BioAssay (Tox21).

Unmarked numbers belong to inactive results. Where a call stands in place of a potency, no number is given. Active and inactive are the calls of the source. Calls come from the whole dose curve; as a rule, active = well fitted curve in the direction sought with a large enough effect in the repeat runs; inconclusive = weak or mixed curves; inactive = flat fitted curve, though single readings scatter.

This assay in a line: qHTS assay to test for compound auto fluorescence at 460 nm (blue) in HEK293 cells (AID 720678). The following applies: blue autofluorescence 405/460 nm; series mostly up to 91.3 µM. From the text:
National Center for Advancing Translational Sciences [NCATS]
NIH Chemical Genomics Center [NCGC]
U.S. Environmental Protection Agency [EPA]
National Institutes of Environmental Health Sciences [NIEHS]
National Toxicology Program [NTP]
U.S. Food and Drug Administration [FDA]
Compound auto fluorescence often interferes with screening of the compound library against various biological targets and signaling pathways. Some of these compounds may have fluorophoric properties. Such properties may interfere with the assay outputs resulting in false positives and/or negatives. To decrease such complications and ensure the compound activities are relevant in terms of biological response, the Tox21 10K compound library was screened for auto fluorescence.
From the fluorophores used as reporter signals in our screening assays, the auto fluorescence equivalencies of compounds against three fluorophores have been evaluated: Triamterene, Fluorescein and Rose Bengal sodium for blue, green and red fluorescence, respectively. The fluorescence intensities were measured using Excitation/Emission wavelengths at 405/460nm, 485/535nm and 540/590nm for blue, green and red labels, respectively. This assay includes the blue fluorescence data.
Tox21 Assay Protocol Summary:
2,000 HEK293 cells in 5 uL of culture medium containing 10% dialyzed FBS per well were dispensed into black wall/clear bottom 1536-well plates using a Multidrop Combi Dispenser (Thermo Scientific). The assay plates were incubated for 4-5 hr at 37C to allow cell attachment to the well bottom, followed by the transfer of 23 nL compound or DMSO vehicle by a pintool work station (Kalypsys, San Diego, CA). After the assay plates were incubated overnight at 37C and 5% CO2, fluorescence intensities in the assay plates were measured by an Envision (PerkinElmer, Shelton, CT) plate reader using three labels for measuring blue, green and red fluorescence at […] 460, 535 and 590nm respectively.
On the technique in general: Quantitative high-throughput screening tests each substance at several concentrations.
As to `CCOC(=O)c1ccccc1C(=C1C=C(Br)C(=O)C(Br)=C1)c1cc(Br)c(O)c(Br)c1`, the Potency result was “inactive”. On the same count and under the same terms, then `Cc1ccccc1S`, with “inactive”; and `c1ccc2c(c1)CCc1ccccc1N2`, with “inactive”; and `Cc1ccc(C(C)(C)O)cc1`, with “inactive”. On to `CCCCCCCCCI`, for which the Potency entry was “inactive”. Same read-out and setting: for `CCC(=O)C1CC(C(C)C)CC=C1C` (stereo not given) the value was “inactive”. The same measure, in the same setting: for `CCCCCCCC/C=C\CCCCCCCCO` the value was “inactive”. Turning to `C=CC(=O)[O-].C=CC(=O)[O-].[Zn+2]`, the Potency result is “inactive”. Still for that read-out and setting: for `CC(C)=CCC1C(=O)N(c2ccccc2)N(c2ccccc2)C1=O` the value was “inactive”.

`C[C@@H](O[C@H]1OCCN(Cc2n[nH]c(=O)[nH]2)[C@H]1c1ccc(F)cc1)c1cc(C(F)(F)F)cc(C(F)(F)F)c1`: the Potency entry was “inactive”. `CC(C)(C)C(=O)C(=O)O`: the Potency entry is “inactive”.

As to `CC(C)=CCC/C(C)=C/CC/C(C)=C/CCC(=O)OC/C=C(\C)CCC=C(C)C`, the Potency entry is “inactive”. The same measure, in the same setting: then `CN1CCCN=C1COC(=O)C(O)(c1ccccc1)C1CCCCC1` (stereo not given), with “inactive”; and `CCOc1ccccc1O[C@H](c1ccccc1)[C@H]1CNCCO1`, with “inactive”.

As for `C/C=C\C/C=C/CCCCCCCCOC(C)=O`, the Potency result was “inactive”. Regarding `CN1C[C@H](C(=O)N[C@]2(C)O[C@@]3(O)[C@@H]4CCCN4C(=O)[C@H](Cc4ccccc4)N3C2=O)C[C@@H]2c3cccc4[nH]cc(c34)C[C@H]21`, the Potency result was “inactive”. Same read-out and setting: for `O=Cc1c2ccccc2c(Cl)c2ccccc12` the value was “inactive”. Still for that read-out and setting: for `Cc1cc(C)cc(N)c1` the value was “inactive”; for `c1ccc(C[n+]2cccc3ccccc32)cc1`, “inactive”. On the same count and under the same terms, for `C=C(C)CCCC(C)CCO` (stereo not given) the value was “inactive”; for `O=C1c2ccccc2C(=O)C1c1ccc(Br)cc1`, “inactive”. With `O=C1c2ccccc2C(=O)C1c1nc2ccccc2c(Br)c1O`, the Potency entry was “inactive”.

For the molecule `COc1ccccc1N1CCN(CC(O)COc2cccc3ccccc23)CC1` (stereo not given), the Potency entry is “inactive”. Consider `C[C@@]12CCC[C@H]1[C@@H]1CC[C@H]3C[C@@H](O)CC[C@]3(C)[C@H]1CC2`, for which the Potency entry was “inactive”.

In the case of `CC(=O)c1ccc([N+](=O)[O-])cc1`, the Potency result is “inactive”. On to `O=C1C(=O)c2ccccc2C(O)=C1C1CCC(c2ccc(Cl)cc2)CC1` (stereo not given), for which the fluorescence, % of triamterene was 0.0437% [at 18.6 µM].

`C=COCC(C)C`: the Potency result was “inactive”.

In the case of `COC(=O)CCS`, the Potency result was “inactive”. For `CC(=O)OCC(=O)NCCCOc1cccc(CN2CCCCC2)c1`, the Potency entry is “inactive”.

In the case of `C1COC1`, the Potency result is “inactive”. Consider `Cc1ccco1`, for which the Potency entry is “inactive”.

Consider `C[C@@H]1CC(=O)NN=C1c1ccc(NN=C(C#N)C#N)cc1`, for which the Potency result is “inactive”. Same read-out and setting: then `CCC(C)COC(C)=O` (stereo not given), with “inactive”.

Consider `CCOC(C)=O`, for which the Potency entry is “inactive”. The same measure, in the same setting: then `O=c1[nH]ncc2ccccc12`, with “inactive”; and `CCCCCCCCOc1ccc(C(=O)O)cc1`, with “inactive”; and `CCCCCCCCN`, with “inactive”.

Turning to `O=C1NC(=O)c2cc([N+](=O)[O-])ccc21`, the Potency result was “inactive”. Same read-out and setting: then `CC(=O)Nc1ccc(C)cc1C`, with “inactive”. For the molecule `O=C(OCC(O)CO)c1ccccc1Nc1ccnc2cc(Cl)ccc12` (stereo not given), the fluorescence, % of triamterene is 0.52% [at 18.6 µM].
